# Bioassay records deposited in PubChem BioAssay by several laboratories.
# Mdm2-MdmX inh: inhibitors of human Mdm2/MdmX interaction; O15151+Q00987; SaOS-2 split-luciferase Mdm2/MdmX complementation, luminescence; inhibition, % at 8 µM; 330,000 compounds, 3% hits; AID 485346;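 active = inhibition of at least 50% at 8 µM in the primary screen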
# Target sequence (O15151 whole entry, looked up): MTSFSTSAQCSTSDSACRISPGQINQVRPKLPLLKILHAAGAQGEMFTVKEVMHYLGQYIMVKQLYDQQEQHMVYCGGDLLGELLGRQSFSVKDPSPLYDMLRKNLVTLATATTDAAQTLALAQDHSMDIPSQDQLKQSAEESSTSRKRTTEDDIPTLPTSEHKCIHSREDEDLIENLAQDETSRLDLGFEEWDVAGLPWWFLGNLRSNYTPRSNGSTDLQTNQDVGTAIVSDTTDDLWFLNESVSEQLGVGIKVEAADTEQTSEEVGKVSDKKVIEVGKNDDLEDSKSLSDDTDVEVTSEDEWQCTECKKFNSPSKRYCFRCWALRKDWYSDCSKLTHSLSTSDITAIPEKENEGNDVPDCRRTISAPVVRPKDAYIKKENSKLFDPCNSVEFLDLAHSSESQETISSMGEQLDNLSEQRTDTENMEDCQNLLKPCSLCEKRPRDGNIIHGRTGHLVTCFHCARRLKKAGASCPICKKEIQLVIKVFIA
# Target sequence (Q00987 whole entry, looked up): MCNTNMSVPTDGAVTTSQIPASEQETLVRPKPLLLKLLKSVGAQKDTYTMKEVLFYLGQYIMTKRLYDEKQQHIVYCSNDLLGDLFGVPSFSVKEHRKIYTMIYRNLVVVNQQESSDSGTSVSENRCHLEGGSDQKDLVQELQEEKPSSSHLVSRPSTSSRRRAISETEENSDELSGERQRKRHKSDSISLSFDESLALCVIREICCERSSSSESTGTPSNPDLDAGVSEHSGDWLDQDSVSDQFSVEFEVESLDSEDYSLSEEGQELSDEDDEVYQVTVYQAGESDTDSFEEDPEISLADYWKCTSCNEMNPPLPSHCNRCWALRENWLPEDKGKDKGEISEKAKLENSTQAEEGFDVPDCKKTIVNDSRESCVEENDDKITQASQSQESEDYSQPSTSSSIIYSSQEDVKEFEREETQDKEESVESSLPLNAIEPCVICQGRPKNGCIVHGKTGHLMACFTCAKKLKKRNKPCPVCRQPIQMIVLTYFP
# Beta apoptosis: blocks beta cell apoptosis; 300,000 compounds, 0.8% hits; INS-1E cytokine-induced death, ATP luminescence, 48 h; percent of positive-control rescue, neutral wells zero; protection from apoptosis, % (concentration not given with the values);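 active = Every replicate reaches about 75%, or at least half do and their mean reaches it too, limit read from the data; inconclusive = At least half of replicates reach the limit but their mean does not; inactive = Under half of replicates reach the limit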;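 also: 0% = cytokine-treated negative control wells and 100% = positive control rescue; higher means more ATP so stronger rescue from cytokine killing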
# CSC inhib: blocks cancer stem cells; cancer stem cell-like cells viability, luminescence; inhibition, % at 7.5 µM; 300,000 compounds, 1.1% hits; in the data active = inhibition above about 75%; inconclusive = no clear call, values can overlap the other calls; tested in HMLE shEcad cells
# Calb FLC: C. albicans growth modulation with fluconazole. C. albicans CaCi-2 (fluconazole-resistant clinical isolate) + fluconazole, Alamar Blue growth, 48 h. growth inhibition, % (no concentration beside the values). 300,000 compounds, 0.57% hits;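 active = growth inhibition above about 58% in most replicates, limit read from the data, passing the limit was not always enough; inconclusive = exactly half the replicates above a set limit; inactive = most replicates below a set limit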;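 also: all wells also contain fluconazole at 8 µg/ml as a sub-toxic cotreatment; 0% = median of DMSO wells and 100% = median of geldanamycin control wells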
# SKKanGAS inh: SKKanGAS growth inhibition | 300,000 compounds, 1.3% hits | S. pyogenes SKKanGAS, kanamycin growth, BacTiter-Glo, 6 h | inhibition, % at 7.5 µM;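 active = mean replicate score, as percent of positive control median, at least 50; inconclusive = mean below 50 but one replicate at or above 50; inactive = mean and every replicate below 50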;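 also: strain carries kanamycin resistance gene driven by streptokinase promoter and grows in 40 µg/ml kanamycin; loss of luminescence reflects streptokinase promoter inhibition or plain growth inhibition; 0% = median of DMSO wells and 100% = positive control at its reference dose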
# MPTP block: inhibitors of mitochondrial permeability transition pore | isolated mouse mitochondria, Ca2+ swelling absorbance, 30 min | 360,000 compounds, 1.4% hits | inhibition, % at 10 µM;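 active = inhibition of 50% or more, scaled per plate between neutral and stimulator controls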;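 also: 0% = DMSO wells given calcium and 100% = 1 mM EGTA wells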
# Mdm2-MdmX conf: confirmation of human Mdm2/MdmX interaction inhibitors; shares compounds with Mdm2-MdmX inh; Mdm2-MdmX binding, luminescent assay; AID 489028; inhibition, % at 8 µM; 10,000 compounds, 55% hits; in the data active = inhibition above about 40%
# Full FLuc ctr: inhibits full-length luciferase, flagging false Mdm2/MdmX hits; shares compounds with Mdm2-MdmX inh; SaOS-2 full-length luciferase counterscreen, luminescence; inhibition, % at 8 µM; 6,200 compounds, 77% hits;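 active = mean inhibition at 8 µM reaching about 37%, which flags the compound as non-specific, limit read from the data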;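 also: p53-null SaOS-2 cells with luciferase driven by a doxycycline-inducible promoter; compound on cells about two nights before reading with doxycycline added after day one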
# MPTP counter: membrane potential counter-screen of mitochondrial pore inhibitors. AID 624504. isolated mitochondria, Rhodamine 123 fluorescence. inhibition, % at 10 µM. shares compounds with MPTP block. 5,000 compounds, 78% hits; in the data active = inhibition above about 22%;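 also: 0% = DMSO vehicle and 100% = positive control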
# MPTP abs DR: dose response confirmation of mitochondrial permeability transition pore inhibitors; shares compounds with MPTP block; 780 compounds, 58% hits; IC50, µM; isolated mitochondria swelling, absorbance; in the data active = IC50 below about 20 µM
# MPTP cs DR: active in counter-screen for permeability transition pore inhibitors; shares compounds with MPTP block; IC50, µM; isolated mitochondria counterscreen, fluorescence read-out; 780 compounds, 49% hits; in the data active = IC50 below about 80 µM
# The depositor's hits bear a star; i = inactive; ? = inconclusive; · = not tested or not shown; ! = not confirmed by another sample. An excerpt weighted towards active compounds, which were near 5.4% of everything screened.
SMILES,Mdm2-MdmX inh,Beta apoptosis,CSC inhib,Calb FLC,SKKanGAS inh,MPTP block,Mdm2-MdmX conf,Full FLuc ctr,MPTP counter,others
O=C(Nc1ccc(Oc2ccc(Cl)cc2)c(Cl)c1)c1cc(I)cc(I)c1O,100*,-2,100*,·,103*,106*,74*,56*,74*,
CC(C)Nc1ccc(Nc2ccnc3cc4ccccc4cc23)cc1,95*,125*,108*,-1,5,68*,100*,51*,70*,
Cc1ccc(-n2c(C)cc(C3=NNC(=NC4CC4)SC3)c2C)cc1C,69*,21,46,?,6,79*,50*,120*,83*,
Cc1ccc(-c2nnc3n2N=C(c2ccccc2)CS3)cc1,-1,5,-1,14,-10,0,·,·,·,
CN(CC(=O)NCC1CCCO1)S(=O)(=O)c1ccc(Br)cc1 (configuration not stated),7,-2,2,8,4,1,·,·,·,
CCCCNc1c(-c2cccc(-c3ccc(OC)cc3)c2)nc2ccc(C)cn12,99*,92*,114*,9,63*,56*,56*,66*,77*,
CN(C)CCCNC(=S)NCC(c1ccc(Cl)cc1Cl)c1c[nH]c2ccccc12 (configuration not stated),89*,17,-15,2,56*,77*,65*,29,-23,
CC(C)N1CCc2c(sc(NC(=O)c3cc(-c4cccs4)nc4ccccc34)c2C(N)=O)C1,73*,25,?,-9,19,83*,33,·,-29,
Cc1ccc(CNc2ncnc3cc(Cl)ccc23)o1,44,·,-22,7,-4,3,·,·,·,
O=C(Nc1cccc([N+](=O)[O-])c1)Nc1ccc2c(c1)CCC2,72*,36,-3,-14,5,86*,22,·,76*,
COc1ccc2cc1Oc1ccc(cc1)C[C@H]1c3cc(c(OC)cc3CCN1C)Oc1c(OC)c(OC)cc3c1[C@H](C2)N(C)CC3,100*,5,-6,·,-8,77*,100*,52*,-13,
O=C(Nc1cc(=O)[nH]c(=O)[nH]1)c1cccc(C(F)(F)F)c1,8,-2,0,27,-1,-2,·,·,·,
CCCCC(=O)NC(Nc1cc(C)ccn1)(C(=O)OCC)C(F)(F)F (configuration not stated),8,-1,-9,7,-1,-3,·,·,·,
O=C(NC(NC(=S)Nc1ccc(Cl)c(Cl)c1)C(Cl)(Cl)Cl)c1ccco1 (configuration not stated),59*,10,66,-4,74*,100*,40,74*,100*,
CCC(NC(=O)Nc1nnc(C(F)(F)F)s1)(C(F)(F)F)C(F)(F)F,91*,124*,-17,?,118*,101*,90*,26,112*,
CCCCCn1c(N)c(-c2nc3ccccc3s2)c2c([N+](=O)[O-])nn(CC)c(=O)c21,92*,-6,31,-2,54*,97*,-17,·,2,MPTP abs DR=11*;MPTP cs DR=<2.5*
CNC[C@@H](Cc1ccccc1)NC[C@@H](CC1CCCCC1)NCCCc1ccccc1,98*,110*,111*,79*,64*,72*,100*,52*,-17,
Cc1cc(/C=C2\SC(=S)N(C)C2=O)c(C)n1-c1cccc(O)c1,78*,-1,?,2,91*,66*,79*,98*,66*,
O=C(Nc1ccc(F)cc1)Nc1ccc(N2CCCC2)c(S(=O)(=O)Nc2ccccc2Cl)c1,91*,-1,-7,-5,45,100*,66*,20,61*,
COc1cccc(CN(C)C(=O)CNC(=O)c2sc3ccccc3c2Cl)c1OC,25,-2,-8,14,11,-2,·,·,·,
C/C(=N\NC(=O)c1c(Cl)c(C)nn1C)c1cccc(NC(=O)COc2ccccc2)c1,-37,-1,·,1,12,-4,·,·,·,
COc1ccc(-c2nc(-c3cccc(C)c3)nc(N3CCN(C)CC3)c2C#N)cc1,66*,3,-7,-4,1,91*,74*,57*,1,MPTP abs DR=i;MPTP cs DR=>80
Fc1cccc(COc2ccccc2CNc2ccccc2)c1,·,1,22,9,-8,1,·,·,·,
Cc1cc(N2C(=O)Cc3ccccc3C2=O)ccc1C(C)C,12,-2,2,-1,-7,0,·,·,·,
COC(=O)c1c(Oc2nc(OC)cc(OC)n2)cccc1Oc1nc(OC)cc(OC)n1,-7,0,3,34,-2,1,·,·,·,
SMILES,Mdm2-MdmX inh,Beta apoptosis,CSC inhib,Calb FLC,SKKanGAS inh,MPTP block,Mdm2-MdmX conf,Full FLuc ctr,MPTP counter,others
O=C1C(=O)N(CCCN2CCOCC2)C(c2ccc(Cl)cc2)/C1=C(\O)c1ccc2c(c1)OCCO2 (configuration not stated),0,-7,-2,-5,1,-2,·,·,·,
COc1ccc(CN2CCC(C(=O)Nc3ccc(Oc4cccnc4)cc3)CC2)c(C)c1C,74*,-6,44,34,23,83*,34,53*,91*,
Cc1cc(Nc2cccc(F)c2)nc(NCc2ccccc2)n1,66*,106*,39,45,1,92*,25,·,73*,
COC(=O)c1cccc(NC(=O)c2cccc([N+](=O)[O-])c2)c1,13,4,-10,6,-5,1,·,·,·,
COc1ccc(CNc2ncc(-c3cccc([N+](=O)[O-])c3)n2C)c(OC)c1OC,6,-6,-7,-8,3,2,·,·,·,
C(=N\Nc1nc2ccccc2[nH]1)/c1ccccc1,-37,12,-4,-4,15,-1,·,·,·,
CCn1nnc(-c2ccccc2NC(=O)c2cc(OC)c(OC)c(OC)c2)n1,31,·,-22,0,-1,1,·,·,·,
COC(=O)C1=C(C)N(Cc2ccccc2)C(=NCC(C)C)N[C@H]1c1cccc(C(F)(F)F)c1,99*,29,31,·,·,86*,51*,26,-2,
Cc1ccccc1NC(=O)c1cc(C(=O)c2cc(Cl)ccc2O)cn(-c2ccccc2C)c1=O,78*,73,9,20,25,90*,71*,50*,75*,
O=C(Nc1cccc([N+](=O)[O-])c1)c1cc2ccccc2cc1O,93*,100*,89*,40,74*,96*,75*,31,60*,
COc1nc(-c2ccccc2)ncc1S(=O)(=O)c1ccccc1,17,-2,6,-16,-9,-1,·,·,·,
CCC(C)Sc1ccc(-c2nc3cc(C)ccn3c2NC2CCCCC2)cc1 (configuration not stated),85*,·,·,·,·,56*!,-42,·,101*,
